KCNQ2 inh: KCNQ2 (rat) channel inhibition; B-score at 10 µM; CHO-K1 KCNQ2, FluxOR thallium flux, 20 min; active compounds read low; O88943; AID 2156; actives 1.1% (n = 310,000);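 active = fluorescence ratio B-score at most minus 3 library SDs, with starting brightness B-score within 2 library SDs, cut at about -5.5 in these data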
KCNQ2 pot: KCNQ2 (rat) channel potentiation | CHO-K1 KCNQ2, FluxOR thallium flux fluorescence; active compounds read high | B-score at 10 µM | actives 0.54% (n = 310,000) | AID 2239;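 active = fluorescence ratio B-score at least 3 SD of library B-scores, with initial fluorescence B-score within 3 of them, cut at about 5.3 in these data; same plate scores as AID 2156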;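 also: B-score of peak minus minimum over baseline fluorescence ratio after K+ and Tl+ stimulus; positive B-score means potentiation of KCNQ2 with more thallium influx and brighter signal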
KCNQ2 inh conf: rat KCNQ2 channel inhibition, confirmatory screen; shares compounds with KCNQ2 inh; KCNQ2-expressing cells, thallium flux; active compounds read low; activity change, negative = inhibition, % at 10 µM; actives 57% (n = 1,000)
KCNQ1 spec: selectivity of KCNQ2 inhibitors against human KCNQ1; KCNQ1-expressing cells, FluxOR thallium flux fluorescence; active compounds read low; actives 15% (n = 1,000); shares compounds with KCNQ2 inh; activity change, negative = inhibition, % at 10 µM;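 active = activity change at least 3 SD of negative controls below their mean in both duplicate wells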;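 also: CHO cells stably transfected with KCNQ1 and depolarized by potassium stimulus; peak minus minimum fluorescence over baseline after thallium addition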
Target sequence (P51787 whole entry, looked up): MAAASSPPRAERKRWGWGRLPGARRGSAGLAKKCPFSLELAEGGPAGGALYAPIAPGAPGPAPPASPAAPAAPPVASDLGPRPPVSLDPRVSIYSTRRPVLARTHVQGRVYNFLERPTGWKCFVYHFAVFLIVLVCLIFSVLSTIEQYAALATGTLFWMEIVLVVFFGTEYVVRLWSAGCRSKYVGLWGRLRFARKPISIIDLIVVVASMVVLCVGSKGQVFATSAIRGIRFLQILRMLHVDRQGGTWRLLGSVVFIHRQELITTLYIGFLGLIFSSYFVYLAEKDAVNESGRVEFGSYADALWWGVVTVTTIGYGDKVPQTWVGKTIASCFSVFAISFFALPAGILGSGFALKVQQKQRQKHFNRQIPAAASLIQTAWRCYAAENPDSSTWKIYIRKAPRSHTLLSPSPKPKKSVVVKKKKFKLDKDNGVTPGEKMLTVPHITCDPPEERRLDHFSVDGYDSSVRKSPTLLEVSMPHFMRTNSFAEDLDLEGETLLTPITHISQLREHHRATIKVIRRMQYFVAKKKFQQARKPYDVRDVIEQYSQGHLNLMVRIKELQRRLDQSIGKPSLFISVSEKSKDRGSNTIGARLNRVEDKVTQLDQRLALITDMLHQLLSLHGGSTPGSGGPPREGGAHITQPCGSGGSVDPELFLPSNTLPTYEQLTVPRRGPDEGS
CHO Tl ctr: counter-screen for KCNQ2 inhibitors: effect in parental CHO cells; shares compounds with KCNQ2 inh; thallium flux counter-screen; active compounds read low; activity change, % at 10 µM; actives 14% (n = 1,000)
KCNQ2 inh confirm: rat KCNQ2 inhibition confirmed by electrophysiology; calls only at 10 µM; actives 49% (n = 550); AID 588531; KCNQ2-expressing cells, automated patch clamp current; shares compounds with KCNQ2 inh
Kir21 conf inh: confirmation of mouse Kir2.1 potassium channel inhibitors. shares compounds with KCNQ2 pot. Kir2.1-expressing cells, FluxOR thallium flux fluorescence; active compounds read low. Tl flux remaining, % of negative control (active compounds read low), % at 10 µM. actives 41% (n = 2,300). AID 2032;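 active = Primary-screen hit whose thallium flux fell at least 3 control SD below untreated wells in both duplicates, with normal baseline fluorescence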
HEK293 ctr: counter-screen for Kir2.1 inhibitors: effect in parental HEK293 cells | shares compounds with KCNQ2 pot | FluxOR thallium flux fluorescence; 0% = unstimulated blank wells | FluxOR signal as % of negative control (100 = no effect), % at 10 µM | actives 19% (n = 2,300) | AID 2105;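 active = dye signal at least 3 control SD above or below untreated wells in both duplicates, raw fluorescence within 3, either direction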;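 also: percent is based on the flux ratio of peak minus minimum fluorescence over baseline F0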
Of the large screens only hits and unclear results are named; the others gave an inactive call (follow-up assays come after a bar, where shown). Only some compounds are listed: those with a hit (about 1.6% of all), similar ones and a draw of the others. Unless noted, no rule for the calls is given here.

COc1cccc(-n2c(/C=C/c3ccc(O)c(O)c3)nc3ccccc3c2=O)c1	KCNQ2 inh -6.91 | KCNQ2 inh conf -28.0% | KCNQ1 spec inactive | CHO Tl ctr inactive | KCNQ2 inh confirm inactive
CC1CCC(NC(=O)CNC(=S)N2CC3CC(C2)c2cccc(=O)n2C3)CC1 (centres undefined)	none (no result: KCNQ2 pot)
CCOC(=O)c1c(/N=C/C2C(=O)NC(=O)NC2=O)sc2c1CCC2	none
Cc1noc(C)c1CC(=O)N1CCCC(N2CCN(c3ccccc3F)CC2)C1 (centres undefined)	none (no result: KCNQ2 pot)
O=C([O-])c1ccc(-[n+]2c(-c3ccccc3)cc(-c3ccccc3)cc2-c2ccccc2)cc1	none (no result: KCNQ2 pot)
NC(N)=N/N=C/c1cn(-c2ccccc2)nc1-c1cccs1	KCNQ2 inh -11.3 | KCNQ2 inh conf inactive | KCNQ1 spec inactive | CHO Tl ctr inactive
CCCC1(CCC)C(=O)NC(=Nc2ccccc2)NC1=O	none
COCCNCCOc1ccc(C(C)(C)c2ccccc2)cc1	none
CCCCCCCSc1cc(OC)c(CCNC)cc1OC	KCNQ2 inh -7.43 | KCNQ2 inh conf -31.0% | KCNQ1 spec inactive | CHO Tl ctr inactive | KCNQ2 inh confirm inactive | Kir21 conf inh 19.5% | HEK293 ctr inactive
CCOC(=O)c1c(NC(NC(=O)CF)C(Cl)(Cl)Cl)sc2c1CCCC2 (centres undefined)	KCNQ2 inh -8.37 | KCNQ2 inh conf -29.0% | KCNQ1 spec inactive | CHO Tl ctr inactive | KCNQ2 inh confirm inactive
O=C(CNC(=O)c1ccccc1Cl)Nc1ccc(Br)cc1C(=O)c1ccccc1	none
O=c1c2ccccc2nc(-c2cccs2)n1-c1ccccc1	none (no result: KCNQ2 pot)
COc1cccc(NP(=O)(Oc2ccc(Cl)cc2)Oc2ccc(Cl)cc2)c1	none (no result: KCNQ2 pot)
COc1cc(/C=C2/C(=O)NC(=O)N(c3ccccc3)C2=O)ccc1O	none
Cc1ccc(OCCOc2cccc(C=C3C(=O)NC(=O)NC3=O)c2)cc1	none
O=P(NS(=O)(=O)c1ccccc1)(Oc1ccccc1)Oc1ccccc1	none
CCC(C#N)(CC)P(=S)(c1ccccc1)c1ccccc1	KCNQ2 inh -8.64 | KCNQ2 inh conf inactive | KCNQ1 spec inactive | CHO Tl ctr inactive
O=C(c1cc(C(=O)NCc2ccccc2)c(=O)n(Cc2ccccc2)c1)c1cc(Br)ccc1O	KCNQ2 inh -8.25 | KCNQ2 inh conf -33.5% | KCNQ1 spec -39.0% | CHO Tl ctr -32.0% | KCNQ2 inh confirm inactive
CCN(CC)c1ccc(CC2C(=O)N(C)C(=O)N(C)C2=O)cc1	none (no result: KCNQ2 pot)
CCS(=O)(=O)NC(C)c1nnc2n1-c1ccc(Br)cc1C(c1ccccc1Cl)=NC2 (centres undefined)	none
Cc1cccc(-n2c(/C=C/c3ccccn3)nc3ccccc3c2=O)c1	none (no result: KCNQ2 pot)
COc1ccc(-n2c(/C=C/c3ccc(O)c(OC)c3)nc3ccccc3c2=O)cc1	none (no result: KCNQ2 pot)
CCN(CC)c1ccc(/C=C/[N+](=O)[O-])cc1	KCNQ2 inh -8.76 | KCNQ2 inh conf -75.0% | KCNQ1 spec -79.5% | CHO Tl ctr -76.5% | KCNQ2 inh confirm inactive
Cc1ccsc1C(=O)C1CCCN(Cc2cnc(N3CCCC3)s2)C1 (centres undefined)	none (no result: KCNQ2 pot)
COc1ccc(-n2c(C)nc3ccccc3c2=O)c([N+](=O)[O-])c1	none
COc1cccc(-c2nn(CCC#N)cc2C(=O)Nc2ccccc2Cl)c1	none (no result: KCNQ2 pot)
Cc1cc(C=O)c(C)n1C1CC1	none
CCCC1(CCC)C(=O)NC(=NCc2ccccc2)NC1=O	KCNQ2 inh -10.3 | KCNQ2 inh conf -36.5% | KCNQ1 spec inactive | CHO Tl ctr inactive | KCNQ2 inh confirm active
COc1ccc(C2=NS(=O)(=O)N(C)C(C(=O)N3CCC4(CC3)OCCO4)=C2)cc1OC	none
CC(=O)OC1CC[C@]2(C#N)[C@H]3CC[C@]4(C)[C@H](C5C=CC(=O)O5)CCC4(O)C3CCC2(O)C1 (some centres undefined)	none
COc1ccccc1Cn1c(SCC(=O)C(C)(C)C)nc2cc(C(=O)N3CCC4(CC3)OCCO4)ccc2c1=O	none
O=P(NCc1ccccc1)(Oc1ccccc1)Oc1ccccc1	KCNQ2 inh -6.87 | KCNQ2 inh conf inactive | KCNQ1 spec inactive | CHO Tl ctr inactive
CN(C)CCN(C(=O)COc1ccc(Cl)cc1)c1nc2cc3c(cc2s1)OCO3	none (no result: KCNQ2 pot)
Clc1ccc(COC(Cn2ccnc2)c2ccc(Cl)cc2Cl)c(Cl)c1 (centres undefined)	KCNQ2 inh -7.31 | KCNQ2 inh conf -38.0% | KCNQ1 spec -42.0% | CHO Tl ctr -34.5% | KCNQ2 inh confirm inactive
Oc1ccc(-[n+]2c(-c3ccccc3)cc(-c3ccccc3)cc2-c2ccccc2)cc1	KCNQ2 inh -6.93 | KCNQ2 inh conf -27.0% | KCNQ1 spec inactive | CHO Tl ctr inactive | Kir21 conf inh 44.5% | HEK293 ctr 73.5%
O=c1[nH]c(=O)n(C2CCCCC2)c(O)c1/C=C/C=Nc1ccccc1	none
O=C(CCCc1ccccc1)NCCc1cnc[nH]1	none (no result: KCNQ2 pot)
COc1cc(/C=C/[N+](=O)[O-])ccc1O	KCNQ2 inh -7.11 | KCNQ2 inh conf -32.5% | KCNQ1 spec -30.5% | CHO Tl ctr -23.5% | KCNQ2 inh confirm inactive
O=P(Nc1ccccc1)(Nc1ccccc1)Oc1ccc(Cl)cc1	KCNQ2 inh -9.69 | KCNQ2 inh conf inactive | KCNQ1 spec inactive | CHO Tl ctr inactive
